Screening data: PubChem, National Center for Advancing Translational Sciences (NCATS)
ELG1 DNA repair = blocks ELG1-dependent DNA repair in HEK293T cells; AID 504467; hit rate 2.3% among 330,000; HEK293T ELG1-luciferase reporter, luminescence, 16 h; DNA damage induced by 5-fluorouridine; Potency, µM (titrated, usually from 46.1 µM), for inactives: at the top dose activity change, negative = inhibition, hits mostly inhibitors; also: % is scaled to controls: 0 for no effect and ±100 for the full control effect; nearly all actives have a fitted effect of over 55% in size
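Reporter activity after DNA damage by 5-fluorouridine is monitored. Compound-treated cells incubate 16 hr at 37 °C, then ONE-Glo is added for 30 min before luminescence reading.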
Nrf2 block = blocks Nrf2 signaling. AID 504444. Potency, µM (highest dose often 46 µM), for the others: at the highest dose activity change, negative = inhibition, most hits filed as inhibitors. hit rate 2.1% among 360,000. A549 ARE-Fluc reporter, luciferase luminescence, 18-24 h; also: % is scaled to controls: 0 for no effect and ±100 for the full control effect; nearly all actives have a fitted effect of over 60% in size
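In this cell-based qHTS, ARE-driven firefly luciferase in A549 cells reports Nrf2 activity; the luminescent signal after BugLite lysis is the measured value, with a prior CellTiter-Fluor read for cell health.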
A549 tox-1 = A549 cytotoxicity, counter-screen for Nrf2 inhibitors; A549 ARE-Fluc cells, CellTiter-Fluor viability, 18-24 h; Potency, µM (doses to about 46 µM), for the others: at the top dose activity change, negative = cytotoxicity, most hits filed as inhibitors; hit rate 0.16% among 390,000; also: % is scaled to controls: 0 for no effect and ±100 for the full control effect
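A549 ARE-Fluc cells in 5% FBS OPTI-MEM, 5000 cells/well, rested 2 h then exposed to compounds in concentration-response for 18-24 h at 37 °C. Viability by CellTiter-Fluor fluorescence (Ex 405/Em 525) after 30 min; luciferase luminescence (BugLite, 15 min, RT) read afterwards.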
Nrf2 activator = activates Nrf2 signaling; AREc32 ARE-luciferase reporter (MCF7-derived line), luminescence, 24 h; Potency, µM (series often up to 46.1 µM), without a hit: at the highest dose activation, hits mostly activators; hit rate 0.31% among 410,000; also: % of control where 0% means no effect; nearly all actives have a fitted effect of over 65% in size
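AREc32_Fluc, 1000 cells/well, OPTI-MEM + 5% FBS, o/n 37 deg C 5% CO2; 23 nL cpd by pin tool, 24 hr; Steady-Glo 30 min RT, luminescence.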
FLuc counter 3 = counter-screen for Nrf2 inhibitors: firefly luciferase enzyme inhibition; shares compounds with Nrf2 block; purified firefly luciferase, luminescence inhibition; Potency, µM (series often up to 57.5 µM), without a hit: top-dose activity change, negative = inhibition, most hits filed as inhibitors; hit rate 4% among 1,400; also: % is scaled to controls: 0 for no effect and ±100 for the full control effect; nearly all actives have a fitted effect of over 65% in size
Target sequence (P08659 whole entry, looked up): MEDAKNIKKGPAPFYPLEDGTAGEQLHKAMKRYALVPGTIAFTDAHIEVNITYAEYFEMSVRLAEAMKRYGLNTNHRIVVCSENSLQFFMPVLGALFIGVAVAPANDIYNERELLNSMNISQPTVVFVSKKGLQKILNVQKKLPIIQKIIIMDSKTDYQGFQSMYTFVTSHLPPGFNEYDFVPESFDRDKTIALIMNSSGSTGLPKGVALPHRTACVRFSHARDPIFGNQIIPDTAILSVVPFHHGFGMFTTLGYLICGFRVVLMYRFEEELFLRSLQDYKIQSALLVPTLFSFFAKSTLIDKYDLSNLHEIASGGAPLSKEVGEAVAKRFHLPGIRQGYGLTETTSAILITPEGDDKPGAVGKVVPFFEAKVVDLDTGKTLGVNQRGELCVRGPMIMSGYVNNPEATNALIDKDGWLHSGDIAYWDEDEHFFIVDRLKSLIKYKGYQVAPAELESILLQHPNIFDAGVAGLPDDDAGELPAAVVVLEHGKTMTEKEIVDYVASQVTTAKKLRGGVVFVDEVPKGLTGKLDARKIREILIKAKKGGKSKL
A549 tox-2 = counter-screen for Nrf2 inhibitors: cytotoxicity in A549 ARE cells. AID 720523. hit rate 2% among 1,400. shares compounds with Nrf2 block. Potency, µM (titrated, usually from 46.1 µM), for inactives: at the highest dose activity change, negative = cytotoxicity, most hits filed as inhibitors. A549 ARE-Fluc cells, cytotoxicity counterscreen;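 also: cells exposed to compounds for 18 to 24 hours; % is scaled to controls: 0 for no effect and ±100 for the full control effect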
Nrf2 ARE inh = Nrf2 inhibition confirmed, A549 ARE-luciferase; shares compounds with Nrf2 block; A549 ARE-firefly luciferase reporter, luminescence; Potency, µM (top dose mostly 46.1 µM), for the others: at the top dose activity change, negative = inhibition, hits mostly inhibitors; hit rate 74% among 1,400; also: % is scaled to controls: 0 for no effect and ±100 for the full control effect; nearly all actives have a fitted effect of over 65% in size
Starred values were filed as active, the others as inactive; ? = inconclusive; / = no result shown; ! = a repeat was not active; [ ] = another dose, or the depositor's remark. Most compounds without a hit are left out; they make up all but 3.7% or so of the library. Calls follow the shape of the dose curve; as a rule, active = well fitted curve in the direction sought with a large enough effect; inconclusive = small, poorly fitted or top-dose-only effect, or another doubt; inactive = no such curve, though single readings can be large; an effect the other way counts as inactive or inconclusive. Potency is read from the fitted curve at half-maximal effect.

SMILES	ELG1 DNA repair	Nrf2 block	A549 tox-1	Nrf2 activator	FLuc counter 3	A549 tox-2	Nrf2 ARE inh
COc1ccc(C2Nc3ccccc3C(=O)N2Cc2ccccc2C)cc1COc1ccc(NC(C)=O)cc1 (configuration not stated)	/	?	-9%	/	/	/	/
COc1ccncc1-c1ccc(C2=CC(=O)CC(C)(C)C2=O)cc1	/	/	/	7%	/	/	/
O=C(c1cc(COc2cccc3cnccc23)on1)N1CCCC(CCCO)C1 (configuration not stated)	-8%	3.7µM*	-28%	0%	-2%	-13%	2.3µM*
Cn1cc(S(=O)(=O)N2CCc3ccccc32)cc1C(=O)NC(C)(C)C	?	2.1µM*	-12%	-1%	3%	-7%	4.6µM*
COc1ccc2[nH]c3c(c2c1)CCN1C(=O)C(CC(=O)NCc2cccc(C(F)(F)F)c2)C[C@H](C(=O)N2CCCCC2)[C@@]31CCc1ccccc1 (some centres not stated)	-2%	6.5µM*	-17%	0%	-2%	-27%	21µM*
CC12CC(c3ccccc3O1)N(C(=O)c1ccco1)C(=S)N2c1ccccc1 (configuration not stated)	-3%	8.2µM*	?	0%	2%	-14%	-16%
CC1CCc2c(sc(NC(=O)c3ccccc3)c2C(=O)Nc2ccccc2)C1 (configuration not stated)	/	5%	-2%	7%	/	/	/
CC1(C)OC(=O)C2(Cc3c(F)cccc3N3CCCC32)C(=O)O1 (configuration not stated)	/	0%	-1%	/	/	/	/
CC(C)(C)C(=O)NNc1nc(-c2ccccc2)c2cc(Br)ccc2n1	1%	-29%	-5%	1%	/	/	/
CSC(=S)NN=C(C)c1cccc(C)n1	/	4.1µM*	?	26%	?	-26%	/
C[C@]12C=CC(=O)C=C1CC[C@@H]1C2[C@@H](O)C[C@@]2(C)C1CC[C@]2(O)C(=O)COC(=O)CCC(=O)O (some centres not stated)	10%	0.13µM*	-2%	3%	-3%	0%	?
O=C(c1cc2nc(-c3ccc(F)cc3)cc(C(F)(F)F)n2n1)N1CCCCC1c1cccnc1 (configuration not stated)	8.2µM*	4.6µM*	?	5%	-26%	-26%	6.5µM*
CC(=O)Nc1ccccc1OCC(=O)c1cc(C)n(Cc2cccs2)c1C	?	0.41µM*	?	3%	15µM*	-4%	-24%
COc1ccc(/C=C/c2ccccn2)cc1	/	/	/	/	-2%	-30%	2.3µM*
N#C/C(=N\Nc1cccc(C(F)(F)F)c1)C(=O)c1ccsc1	?	?	-18%	15%	21µM*	?	/
CC(CC(=O)N1CCN(c2cccc(Cl)c2)CC1)S(=O)(=O)c1ccc2c(c1)NC(=O)CO2 (configuration not stated)	?	6.5µM*	?	0%	-1%	-19%	23µM*
OCC1OC(n2cnc3c(NCc4ccco4)ncnc32)C(O)C1O (configuration not stated)	/	7.3µM*!	?	?	3%	-21%	4.1µM*
Cc1oc(-c2cccc(Cl)c2)nc1CS(=O)(=O)CC(=O)NC(C)CCc1ccccc1 (configuration not stated)	/	-9%	-9%	0%	/	/	/
Cc1nnc(SCC(=O)Nc2nccs2)o1	-1%	0%	6%	0%	/	/	/
COc1ccc(CCNc2ncnc3c2oc2ccccc23)cc1OC	16µM*	5.2µM*	-8%	3%	-19%	-13%	4.1µM*
CCOc1ccccc1C(=O)N1CCC(n2nnc3cc(C)ccc32)CC1	-11%	-16%	-3%	0%	/	/	/
O=C(NCc1nnc(SCC(=O)N2CCCc3ccccc32)n1-c1ccccc1)c1cccc2ccccc12	?	2.6µM*	-11%	0%	-1%	-18%	10µM*
COC(=O)c1ccsc1NS(=O)(=O)c1ccccc1	7%	-8%	-9%	0%	/	/	/
Cc1ccc([N+](=O)[O-])cc1-c1ccc(/C=N/NC(=O)c2cc3c(ccc4ccccc43)o2)o1	-6%	2%	1%	0%	/	/	/
CC(=O)OCC(=O)C1(O)CCC2C3CCC4=CC(=O)C=CC4(C)C3C(O)CC21C (configuration not stated)	0%	0.029µM*	-1%	0%	1%	-6%	0.058µM*
SMILES	ELG1 DNA repair	Nrf2 block	A549 tox-1	Nrf2 activator	FLuc counter 3	A549 tox-2	Nrf2 ARE inh
CN(C)c1ccc(C=Cc2nccc3ccccc23)cc1	/	/	/	13%	/	/	/
COc1ccc2c(/C=C/c3cc[n+](C)cc3)c[nH]c2c1	-28%	1.3µM*	?	1%	4%	?	1.6µM*
CC1=C(C(=O)NC2CCCc3c2cnn3-c2cccc(C)c2C)OCCO1 (configuration not stated)	?	7.3µM*	-7%	0%	2%	-3%	12µM*
CC(=O)Nc1ccc2c(c1)n(C)c(=O)n2C	?	5%	3%[1.84 µM]	0%	/	/	/
O=C(Nc1ccc(C(=O)NC2CCCCC2)cc1)c1cccnc1	?	?	3%	-1%	-3%	-3%	?
C=C(c1nc2ccccc2s1)C1Cc2cccc3c2N(CCC3)C1 (configuration not stated)	/	/	/	/	12µM*	-72%	2.6µM*
COc1cc2c(NC3CCN(C(C)C)CC3)nc(N3CCCN(C)CC3)nc2cc1OCCOCCN(C)C	/	/	/	/	1%	-37%	6.5µM*
O=C1CCCC2=C1C1(CCOCC1)N=C(Nc1nc3ccccc3o1)N2	/	?	1%	/	/	/	/
CC(C)c1c(C(=O)N/N=C/c2cccc(OCc3ccc(F)cc3)c2)nnn1-c1nonc1N	?	?	-5%	0%	/	/	/
CC(C)(C)C#CC(CCc1ccccc1)OS(N)(=O)=O (configuration not stated)	-8%	/	/	/	/	/	/
COc1ccc2c(c1)c1c(c(=O)n(-c3ccc(C)cc3)c(=O)n1CC(=O)NCc1ccc(C)cc1)n2C	/	27%	-9%	0%	/	/	/
CC1(c2ccc3ccccc3c2)NC(=O)N(CC(=O)N2CCN(Cc3ccccc3)CC2)C1=O (configuration not stated)	-25%	1.3µM*	?	3%	2%	-5%	4.6µM*
CCOc1ccccc1NC(=O)c1cnc2n(c1=O)CCS2	23%	-23%	-5%	0%	/	/	/
c1ccc2c(N=NN3CCCCC3)ccnc2c1	/	/	/	/	-24%	-24%	5.8µM*
Cc1cc(/C=C(\C#N)C(=O)N2CCOCC2)c(C)n1C1CCCC1	?	?	-10%	-2%	/	/	/
O=C(Nc1nc2c(s1)CN(Cc1ccccc1)CC2)c1c(F)cccc1F	?	?	1%	3%	/	/	/
